Assay results published in the supplement of paper PMC11417369.
In all, about 25,000 sequences were measured (“ln(normalized median fluorescence intensity)”: median about 9.3, highest 2% from about 10 on). Many of the other results were omitted from the sample, so the highest values are more common in it than they were.

test system: PF3D7_0420300 AP2 domain 1 (GST-tagged); experiment: gcPBM binding intensity (ln(normalized median fluorescence intensity)); higher = stronger DNA binding
Method in brief: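 Binding of GST-tagged P. falciparum DNA-binding domains, expressed in E. coli and used at about 25 μg on average, was carried out for 1 h in 1× PBS containing 1% milk, 0.2 mg/ml BSA, 0.5% salmon testes DNA and 0.03% Triton X-100. The target was an Agilent 4 × 180k array of primer-extended double-stranded 36-bp intergenic genomic probes plus negative controls, read with Alexa488 anti-GST antibody at 488 nm. Binding intensity is the highest Masliner-normalised natural-log median intensity across replicate spots of either probe orientation.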

Sequence	gcPBM binding intensity (ln)
ATTTTTATACGTTTTTTTTTTTTTTTTTTTTATTTA [CACACA_negctrl_site1142]	9.62
AGTATACATATATATACACACACATATATATATATA [CACACA_site7883]	9.61
ATTTATTAAAAGAAATGTACAGAAAATGTTTGGAAT [XGTACX_site7187]	9.26
TATATATTTATTTATAGTACACTATTTATGAAAACC [XGTACX_site3062]	9.1
TACACGCATGGACACACACACACACCCATATATATA [CACACA_site4522]	10.2
GATACCTATAGACACACACACATACCTATATACATA [CACACA_site7586]	10.1
TATAAGAGAATATATACACACAAAAATATATACAGT [CACACA_site1668]	9.89
TGTTACATAAAATGCACACTTTCAAATATGCTAATA [CACACA_site2925]	9.05
AAAGAAAAAAAAAACACACACACACCCATTCAATAT [CACACA_site38]	10.2
ATAAAATGAACAAACACACACACATATATTTATATA [CACACA_site7181]	10.1
TACACGCAGAAACACACACACACACCCATATATATA [CACACA_site637]	10.3
CACATATATACACATACACACACACCCATACACCCA [CACACA_site8505]	10.2
ATCAAGCACGGACACACACACACACCCAGACCCCCA [CACACA_site4360]	10.1
TATACACCCTAAAATACACACACACCCACCCATATA [CACACA_site9380]	10.3
TTTTTTATAGTACATTACCAAAAAAAAAAAAAAAAA [GTGCAC_negctrl_site549]	8.32
CCCACAGACGGACACACACACACATATATATATATA [CACACA_site4352]	10.1
TACACAAATATATACATACACACATATATACGCATA [CACACA_site394]	9.79
TATTTTAATGAAGCATTTAAGGGAAAAAAAAAAAAA [TGCATGCA_negctrl_site606]	8.85
TAAATTTATAAATCACGTACATATTTATTTATATTT [XGTACX_site4532]	9.19
CAATCAAATAGACACACACACACCTAAACATAAAAG [CACACA_site7322]	10.1
GGAAGGATATAACATACACACACACCCATATATATA [CACACA_site9376]	10
TAATAATAGAGACACACACACATAGACATATAAATA [CACACA_site6729]	10.2
CTTGTCATTTGGCACACACACATGTATAGGTTATTA [CACACA_site5656]	9.9
TATATAAACACGTACACACACATATAGGTATTTATA [CACACA_site7615]	9.97

Sequence	gcPBM binding intensity (ln)
TATTCATGCATATACACACACATATATATATATTTT [CACACA_site3955]	9.85
AAAAAAAAAAAACATACACACACATATATATATATA [CACACA_site8452]	9.9
TAATAAATAAGACACACACACATATATATATATTAT [CACACA_site1389]	10.2
ATATTATTATTAGTTTCACACATTTAATGAAACTAA [CACACA_site5677]	9.03
TTTTTTTTTTTTTTTTTTTTACCCCTTTTTCAAAAA [CACACA_negctrl_site1524]	8.39
TATGCACCCAGACACACACACACAACTAAAAAATAA [CACACA_site2567]	9.96
AAAATACAGAAACACACACACACACCCATATATATA [CACACA_site3559]	10.3
CAAACCCACCAACACACACACACAAAAATGATTAAA [CACACA_site2432]	9.82
ATTAAAAGGGGGTTTACATGTGTGTGTGTAATATGG [TGCATGCA_negctrl_site293]	10.2
AACAAAAAAACAAACACACACACACGCATATTTATA [CACACA_site7680]	10.2
CACAGACACGGACACACACACATATATATATATATA [CACACA_site5248]	9.86
AAATAATATAAACATACACACACACCGATATATATA [CACACA_site8945]	10.2
TGATATCTTAAGAAATGTACAAAGATATAACCATTT [XGTACX_site1913]	9.11
TACAGACATACATACACACATACATATATATATATA [CACACA_site1940]	9.67
TCAAAAGAAATAAAAACATGCATAAAAGTAAAAATA [TGCATGCA_site832]	9.33
ATAGTATACAGACACACACACACACGGATATAAATA [CACACA_site6914]	10.3
GTCACAAAATAAATTAAACACACAACATCATATATG [CACACA_site8182]	9.65
ATTGGGTTCATCAGCACACACAACATCATGTAATAA [CACACA_site5093]	9.5
TGTATCCATATTTGTTCACACACACCCATATTTATA [CACACA_site9190]	10
ATTTATTTATCAAATATTATCTTAAAAAAAAAAGAA [CACACA_negctrl_site1345]	8.79
CATACACAGAAACACACACACATATATATATATATA [CACACA_site4519]	9.79
AATATGAACAGACACACACACACAAAAAAAAAAAAA [CACACA_site2012]	10
AATAAGAAAACAAATGCACACCATTTATATAGATTA [CACACA_site8261]	9.56
CCAAACAAAAAAAAAAGTACATAAAACACCTATTTG [XGTACX_site5645]	9.46

Sequence	gcPBM binding intensity (ln)
CATATACACGAACACACACACATATAAATAAATATA [CACACA_site6379]	10.1
AAGAAAATATAAAATGCACACTATAAATTGTATATA [CACACA_site7928]	9.51
TTAAACTTGAAACACACACACACACCGATATAAAAA [CACACA_site4578]	10.2
AACACCCATGGACACACACACATATATATATATATA [CACACA_site5809]	9.92
TATACATACAGACCCACACACAAAAAAAAAAAAAAA [CACACA_site6536]	9.38
ATACATATATACATATGTACATATATATATATATAT [XGTACX_site8206]	9.3
CGCATACACAGACACACACACACATATAAATATGTA [CACACA_site6444]	9.92
TTTTTTTATAAAAATGAACACACACCGATATATATA [CACACA_site9161]	9.63
TTTCTTATTTTTTTCACACACTAAACATTTCAAATG [CACACA_site5259]	9.35
TATTTTATACATATTTTACACACTAATATATACATA [CACACA_site7998]	9.42
AATTTTTATACGGATACACACAAAAAAAAATAAAAA [CACACA_site897]	9.53
CATATAAAAGGACACACACACACATATATATATATA [CACACA_site4674]	10
TATAACAAATAAAAATGTACATATATATAATATATA [XGTACX_site6173]	9.38
TATTTTATTATACCAAGTACAAAATTTAAATATGAA [XGTACX_site5478]	8.99
AAAAAAAAAAGAATAGCACACACACCGATATAAATA [CACACA_site8111]	10.1
GGAAACAAAAAATATATACACACTAATCATAAAAAA [CACACA_site7890]	9.52
CATATATTATTATATGCACACATGAAAATATACAAA [CACACA_site2795]	9.49
CCCCATATAATGAACACACACACTCCTCATAATTAA [CACACA_site628]	10.2
ACATGTAAATTTACATGTACATGTAACACTTAATAT [XGTACX_site4575]	9.39
ACAAATAAATAAAAAACACACACAAATAAATAAATA [CACACA_site8708]	10.1
TATAAATAAATAGATACACACATATTTATAAATACA [CACACA_site6219]	9.56
TTTTATGATAATTTTGCACACACTTAGGAAAAATTA [CACACA_site1556]	9.31
CACAAACACCCAAACACACACACACCGACATACATA [CACACA_site4410]	10
TTTAAATACAGACATACACACATACACGCACATATA [CACACA_site6400]	9.85

Sequence	gcPBM binding intensity (ln)
AATACATATAAAAGTACACACACACCCATATATATA [CACACA_site8220]	10.2
TATATACACAAACACACACACACATACACCCACATA [CACACA_site8504]	10.3
TAAATATCAAGACACACACACAAAAGTGAATAAATA [CACACA_site7723]	9.9
AAAAAAAGAAAAAAAACACACACAAATATAAATAAA [CACACA_site8309]	10
TTAATATAAGCAAATACACACACACCGATATATATA [CACACA_site9269]	10.2
AAAAAAATAAGACACACACACAAAAAAATAAAAATA [CACACA_site6357]	10.1
ATTTAATACAAATACACACACAAATAAATACAGATA [CACACA_site5956]	10.2
TAAATATATATATACACACACACCAAAGCAATAGAT [CACACA_site2940]	10.3
AATGGCAAAATAGGCACACACACATATACATATATA [CACACA_site1058]	10.1
TATATAAATAGACACACACACACCTTATAATTACTA [CACACA_site7828]	10
AAAACTTTTTTAACAGAAAAATAGGGATACAATATA [CACACA_negctrl_site1708]	9.35
AAGAGAAATGGGCACACACACACATATTATATATAT [CACACA_site1531]	10.1
AAAACATACATATATACACACATATATATATATATA [CACACA_site1852]	9.57
AAAATTCATATATACACACACGCACATATATATATA [CACACA_site90]	9.85
TAATAAATAAATGACACACACACACGCAAAAAAAAA [CACACA_site7275]	10.1
AGTGGACTTTTTTTTTTTTTTTTTTTTTTTTTATTA [CACACA_negctrl_site547]	9.2
ATATATATGAAACACACACACAAAAAAAAAAAAAAA [CACACA_site3647]	9.69
AAAAAAAAAAAACACACACACACATAAATATATATA [CACACA_site149]	10.2
TATATATAGAAACACACACACACACCCAAGCGTAGC [CACACA_site63]	10.2
CATAATATGACATACACACACAAAAAAAAAAAAATA [CACACA_site1285]	9.91
ATTTGGCAGAAACACACACACACACCCACCCACATA [CACACA_site589]	10.4
AAAAGGTATGTTATACATAGATATGCACATATATGT [TGCATGCA_negctrl_site96]	9.29
